Compound activity (PubChem)
MARV entry inh – blocks Marburg virus binding to or entry into cells; Marburg virus pseudotyped entry inhibition, cell reporter; 300,000 compounds, 1.8% hits; Potency, µM (series often up to 37.8 µM), for the others: top-dose activity change, negative = inhibition, actives largely listed as inhibitors; AID 540276; calls by dose curve; tested in HEK293 cells; further: potency means the concentration at half of the fitted maximal effect; on the % scale 0 is the no-effect control and ±100 the full control effect
Cycloheximide cs – affects cycloheximide protein synthesis inhibition readout, counter-screen | max response, % | 300,000 compounds, 12% hits | AID 2314 | cell reporter, cycloheximide protein synthesis inhibition counterscreen; in the data active means max response mostly above about 13%, no sharp cut-off; inactive means mostly below about 14%; further: read at 38.3 µM for the half of the compounds with a filed dose; 0% is about no effect
Lassa entry inh – inhibitors of Lassa virus binding or cell entry. Lassa virus pseudotype entry inhibition, cell reporter. Potency, µM (titrated, usually from 37.9 µM), for inactives: top-dose activity change, negative = inhibition, most hits filed as inhibitors. 300,000 compounds, 1.2% hits. AID 540256; calls by dose curve; tested in HEK293 cells; further: potency means the concentration at half of the fitted maximal effect; on the % scale 0 is the no-effect control and ±100 the full control effect; nearly all actives have a fitted effect of over 50% in size
Shiga inhibitor – Shiga toxin inhibition; Vero cells, Shiga toxin protein synthesis inhibition reporter; inhibition, % at 38.7 µM; 290,000 compounds, 9.2% hits; in the data active means inhibition mostly above about 28%, no sharp cut-off; inactive means mostly below about 43%; further: 0% is about no effect
Pf growth 96h – P. falciparum growth inhibition at 96 hours. AID 504834. P. falciparum luciferase reporter growth, 96 h. Potency, µM (doses to about 28.7 µM), without a hit: at the highest dose activity change, negative = inhibition, hits mostly inhibitors. 320,000 compounds, 6.9% hits; further: potency means the concentration at half of the fitted maximal effect; on the % scale 0 is the no-effect control and ±100 the full control effect
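P. falciparum expressing integrated firefly luciferase grown in erythrocytes (2% hematocrit, 0.05% parasitemia final) with compounds for 96 hours at 37 C, 5% CO2. Growth inhibition read as loss of luminescence after adding luciferase detection reagent.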
Pf growth 48h – P. falciparum growth inhibition at 48 hours (one generation); P. falciparum luciferase growth in erythrocytes, 48 h; Potency, µM (doses to about 28.7 µM), for inactives: at the highest dose activity change, negative = inhibition, most hits filed as inhibitors; 310,000 compounds, 5.9% hits; further: potency means the concentration at half of the fitted maximal effect; on the % scale 0 is the no-effect control and ±100 the full control effect
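Luciferase-expressing P. falciparum in infected erythrocytes (2% hematocrit, 0.1% parasitemia final) in RPMI 1640/0.5% Albumax were exposed to compound for 48 hours at 37 C, 5% CO2; growth read as luminescence.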
* marks the source's active call; other numbers are inactive results; u = inconclusive; x = no result given; [ ] = another dose, or the depositor's remark. In the library only some 19% were active in any assay of this set; here they are far more common. Unless noted, the call rests on the fitted dose curve; in most records, active means well fitted inhibition curve with a large enough effect; inconclusive means small, poorly fitted or top-dose-only effect, or another doubt; inactive means no such curve, though single readings can be large or run the other way.

SMILES	MARV entry inh	Cycloheximide cs	Lassa entry inh	Shiga inhibitor	Pf growth 96h	Pf growth 48h
CCOc1ccc(-c2cc(NC(=O)c3c(F)cccc3F)c(C(=O)O)s2)cc1	1%[46.1 µM]	11	u	40*	36%	u
COc1ccccc1C(=O)NNC(=O)c1ccncc1	x	2	x	33	u	77%
COc1ccc(C(=O)Nc2ccc(C(=O)c3ccccc3)cc2)cc1	-17%[46.1 µM]	x	-26%	x	x	x
CC(=O)c1ccc(NC(=O)Nc2cccc3ccccc23)cc1	x	27*	x	12	-13%	13%
CN1C2CCC1CC(OC(=O)c1cc(Cl)cc(Cl)c1)C2 (stereo not drawn)	7.1µM*	-3	u	-7	12%	u
O=C(COC(=O)c1ccc([N+](=O)[O-])o1)NCc1ccccc1	11%	x	4%	x	x	x
CCc1c(O)nc(SCC(=O)Nc2ccccc2C)n(-c2ccc(C)cc2)c1=O	1%[46.1 µM]	2	u	-3	-7%	-8%
Cc1ccc(C(=O)C[n+]2cc(Br)cc(Br)c2)cc1[N+](=O)[O-]	-13%	-3	-1%	17	u	9.3µM*
COc1cccc(OC)c1C(=O)Nc1cccc(C(=O)Nc2cccc(C(=O)O)c2)c1	x	-1	x	-3	215%	111%
COc1ccc(-c2cc3ccc(O)c(CN4CCCC4)c3oc2=O)cc1OC	x	x	13%[46.1 µM]	x	x	x
Cc1ccccc1OCCn1nc(C(=O)O)c2ccccc2c1=O	u	-7	4%	-6	111%	u
c1csc(-c2nc(N3CCCCC3)no2)c1	u	37*	u	82*	193%	189%
CCc1ccc2c(Cl)c(C(=O)N/N=C/c3c[nH]c4ccccc34)sc2c1	u	22*	10µM*	30	u	6%
Cc1ccc(S(=O)(=O)Nc2ccc3nc(C)sc3c2)cc1	u	0	u	17	47%	u
Cc1ccc2oc(=O)c(S(=O)(=O)c3ccc(F)cc3)cc2c1	1%[46.1 µM]	x	-2%[46.1 µM]	x	x	x
c1ccc2c(c1)CCN(c1ncnc3c1[nH]c1ccccc13)C2	u	-1	u	-13	7.4µM*	5.2µM*
Cn1ncc2c(N3CCN(c4ccccc4F)CC3)ncnc21	u	13*	-5%[46.1 µM]	7	x	u
COc1cc(/C=N\NC(=O)CC#N)ccc1OC/C=C/c1ccccc1	-18%[46.1 µM]	-1	7%[46.1 µM]	1	-14%	-21%
CCOc1cc(NC(=O)C2CC2)c(OCC)cc1NC(=O)c1cccnc1	-2%	4	x	-6	u	-5%
CCOC(=O)c1cc(NC(=O)Nc2cc(C)ccn2)c(C)nc1C	-19%[46.1 µM]	14	13%	39*	34%	16%
O=c1c2sccc2nc(SCc2cc(=O)n3cc(Cl)ccc3n2)n1Cc1ccccn1	-5%[46.1 µM]	41*	8%	82*	8%	186%
O=C(NCc1ccccc1)C(c1ccccc1)N(Cc1ccc2c(c1)OCO2)C(=O)Cc1cccs1 (stereo not drawn)	u	3	13µM*	17	15%	u
Cc1ccc(NC(=O)c2cc(Cl)ccc2[N+](=O)[O-])cc1C	0%	12	-2%	12	14%	-2%
COC(=O)C1C(c2ccc(Cl)cc2)NC(c2ccc(Cl)cc2)C(C(=O)OC)S1(=O)=O (stereo not drawn)	u	1	-23%	3	u	x
N#Cc1c(-c2ccc3c(c2)OCO3)csc1N	6%	28*	14%	83*	34%	54%
SMILES	MARV entry inh	Cycloheximide cs	Lassa entry inh	Shiga inhibitor	Pf growth 96h	Pf growth 48h
Cc1ccc(N(C(=O)c2ccco2)C(C(=O)NC2CCCC2)c2cccnc2)cc1C (stereo not drawn)	-5%[46.1 µM]	-2	u	15	3%	u
C=C1C(n2cnc3c(=O)[nH]c(N)nc32)C[C@H](O)[C@H]1CO (stereo partly drawn)	x	x	x	x	6µM*	u
CN(C)S(=O)(=O)c1ccc(C(=O)NCCS(=O)(=O)N2CCN(c3ccc(F)cc3)CC2)cc1	-28%[46.1 µM]	-3	11%[46.1 µM]	-9	7%	11%
Nc1ccccc1C(=O)OCc1ccc([N+](=O)[O-])cc1	28%[46.1 µM]	33*	0%	76*	24%	57%
COC(=O)N/N=C\c1c(C)nn(-c2ccccc2)c1Cl	-20%	23*	-15%	58*	20%	71%
CC(O)CN(C)CC/C=C1/c2ccccc2CSc2ccccc21 (stereo not drawn)	u	-4	u	-27	u	u
O=C(COC(=O)C1(c2ccccc2F)CCCC1)Nc1ncc(C(F)(F)F)cc1Cl	u	1	-3%	0	39%	10%
